Shown are actives, neighbours in structure and some others; about 19% of the full set was active somewhere.
TGFb inhibitor: blocks TGF-b signaling | HepG2 CAGA-GFP TGF-b/SMAD3 reporter, GFP fluorescence, 18 h; TGF-beta stimulated, 500 pg/mL final | 1.2% of 410,000 active | Potency, µM (titrated, usually from 46.1 µM), inactives show at the highest dose activity, negative = inhibition, hits mostly inhibitors | AID 588855; further: potency means the concentration at half of the fitted maximal effect; on the % scale 0 is the no-effect control and ±100 the full control effect; nearly all actives have a fitted effect of over 65% in size
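HEPG2 CAGA-GFP, 1000 cells/well; 2 h settle, 37 C; cpd via pin tool; TGF-b 500 pg/mL final; 18 h, 37 C; GFP imaging ex488/em500-530; %Activity normalised to -TGF-b and +DMSO controls; CRC fit, curve class.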
TDP1 block: blocks human tyrosyl-DNA phosphodiesterase 1. Q9NUW8. recombinant TDP1, AlphaScreen DNA substrate cleavage. Potency, µM (doses to about 130 µM), for the others: at the top dose activity change, negative = inhibition, usual class: inhibitors. 0.28% of 350,000 active. AID 485290; further: potency means the concentration at half of the fitted maximal effect; on the % scale 0 is the no-effect control and ±100 the full control effect; nearly all actives have a fitted effect of over 40% in size
Target sequence (Q9NUW8 whole entry, looked up): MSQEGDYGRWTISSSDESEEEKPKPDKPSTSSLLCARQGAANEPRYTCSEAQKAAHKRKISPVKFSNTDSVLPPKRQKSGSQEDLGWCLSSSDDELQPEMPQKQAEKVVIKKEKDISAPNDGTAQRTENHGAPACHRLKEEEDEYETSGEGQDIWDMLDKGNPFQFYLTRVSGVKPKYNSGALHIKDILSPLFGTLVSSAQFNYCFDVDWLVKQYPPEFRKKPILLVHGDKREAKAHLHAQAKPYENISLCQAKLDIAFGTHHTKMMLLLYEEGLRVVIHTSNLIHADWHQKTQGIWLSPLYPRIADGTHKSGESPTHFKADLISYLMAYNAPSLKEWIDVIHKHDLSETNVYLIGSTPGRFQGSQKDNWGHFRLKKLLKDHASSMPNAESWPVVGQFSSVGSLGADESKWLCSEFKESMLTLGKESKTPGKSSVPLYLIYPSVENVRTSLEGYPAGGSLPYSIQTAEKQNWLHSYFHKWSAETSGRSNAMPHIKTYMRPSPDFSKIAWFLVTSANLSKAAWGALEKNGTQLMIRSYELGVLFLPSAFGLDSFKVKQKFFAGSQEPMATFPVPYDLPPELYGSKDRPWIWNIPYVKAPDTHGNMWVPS
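E. coli-derived human Tdp1, 1 nM final. Cpd preinc 15 min RT; substrate 15 nM final, 5 min RT; AS bead mix 10 ug/ml final, 10 min RT. Signal loss = tyrosine-FITC cleavage. No-enzyme wells = max signal.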
TDP1 cell CPT: growth inhibition of DT40 Tdp1-/-;hTDP1 cells with camptothecin (screen for TDP1 inhibitors). chicken DT40 Tdp1-/-;hTDP1 cells + 20 nM CPT, ATP luminescence, 48 h. Potency, µM (doses to about 46.2 µM), without a hit: at the highest dose activity change, negative = growth inhibition, actives largely listed as inhibitors. 12% of 420,000 active. AID 686979; further: potency means the concentration at half of the fitted maximal effect; on the % scale 0 is the no-effect control and ±100 the full control effect; nearly all actives have a fitted effect of over 55% in size
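Chicken DT40 Tdp1-/- cells complemented with human TDP1, 400 cells/well, exposed to compounds plus 20 nM camptothecin for at least 48 h at 37 C; viability read as ATP content by CellTiter-Glo luminescence.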
HepG2 tox: counter-screen for TGF-b inhibitors: cytotoxicity in HepG2 cells | HepG2 CAGA-GFP viability, ATP luminescence, 18 h | Potency, µM (top dose mostly 46.1 µM), for the others: top-dose activity change, negative = cytotoxicity, actives largely listed as cytotoxic | 0.76% of 410,000 active; further: potency means the concentration at half of the fitted maximal effect
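HepG2 CAGA-GFP cells (1000/well, DMEM with 1% FBS) received compound, then TGF-beta at 500 pg/mL final, and were incubated 18 hours at 37 degrees C. Viability was read by CellTiter-Glo luminescence. Media-only wells were set as complete cell-killing and DMSO as no toxicity.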
TDP1 cell noCPT: qHTS for Inhibitors of human tyrosyl-DNA phosphodiesterase 1 (TDP1): qHTS in cells in absence of CPT. Potency, µM (doses to about 46.2 µM), for inactives: at the highest dose activity change, negative = growth inhibition, hits mostly inhibitors. DT40 Tdp1-/- hTDP1 cells, no CPT, ATP luminescence, 48 h. 15% of 420,000 active; further: potency means the concentration at half of the fitted maximal effect; on the % scale 0 is the no-effect control and ±100 the full control effect; nearly all actives have a fitted effect of over 55% in size
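Luminescent ATP content (CellTiter-Glo) served as the growth readout. Knockout chicken DT40 cells expressing human TDP1 were exposed to compounds without camptothecin for a minimum 48 hr at 37 °C.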
IL1B secr inh: blocks inflammasome-driven IL-1 beta release | THP-1 LPS/ATP IL-1B secretion, AlphaLISA, 16 h; hits give low values | activity change, % at 57.5 µM | 4.7% of 360,000 active; in the data active means activity change below about -50%; inconclusive means mostly about -30% to -49%; further: on the % scale 0 is the no-effect control and ±100 the full control effect
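THP-1 cells pretreated 1 hr with compounds (up to 57.5 uM final), then stimulated with LPS (250 ng/mL final) plus ATP (1.25 mM final); secreted IL-1B measured by AlphaLISA after 16 hr, decreased signal indicating inhibition.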
The depositor's hits bear a star; i = inactive; ? = inconclusive; · = no result shown; ! = not active in a repeat; [ ] = remark or other dose. Unless noted, the call rests on the fitted dose curve; in most records, active means well fitted curve in the direction sought with a large enough effect; inconclusive means small, poorly fitted or top-dose-only effect, or another doubt; inactive means no such curve, though single readings can be large; an effect the other way counts as inactive or inconclusive.

SMILES	TGFb inhibitor	TDP1 block	TDP1 cell CPT	HepG2 tox	TDP1 cell noCPT	IL1B secr inh
COc1ccccc1/C=C/c1onc(C)c1S(=O)(=O)N1CCC(C(=O)NC2CCCCCC2)CC1	6%	3%	?	-2%	-6%	0
COc1ccc(-c2[nH]ncc2-c2ccc3c(c2)OCCO3)c(O)c1	?	4%	4.6µM*	-37%	7.3µM*	7
Cc1ccc(CNC(=O)Cn2ccn(-c3cc(C)cc(C)c3)c(=O)c2=O)cc1	-13%	3%	-2%	-3%	-18%	·
O=C(CSC1=NCCS1)Nc1cccc2ccccc12	-13%	2%	?	2%	16µM*	-5
CCc1ccc(NC(=O)C2CCN(S(=O)(=O)c3ccc4c(c3)NC(=O)C(C)S4)CC2)cc1 (configuration not stated)	?	3%	18µM*	-3%	?	-10
C=CCc1c(C)nc(SC)nc1Nc1ccc(C(C)=O)cc1	1%	11%	16µM*	-6%	21µM*	-23
COc1ccc(NC(=O)Oc2ccccc2)cc1Cl	?	3%	-13%	5%	-16%	-7
CCOc1ccc(S(=O)(=O)NCc2ccncc2)cc1NC(=O)c1ccccc1F	-21%	·	-24%	-24%	1.5µM*	55
COC(=O)c1ccc2nc(-c3ccc(F)cc3)c(CC3CCCCC3)n2c1	·	·	26µM*	·	21µM*	45
O=S(=O)(NCCc1cn(S(=O)(=O)c2ccccc2)c2ccccc12)c1ccccc1	-4%	-11%	·	4%	·	·
CCn1c(CNS(=O)(=O)c2ccc(Br)cc2)n[nH]c1=S	2%	4%	?	-2%	-13%	25
CCN(Cc1ccccc1)C(c1cccs1)c1nnnn1C1CCCCC1 (configuration not stated)	?	-7%	?	-24%	29µM*	-8
C[C@]1(O)CC(=O)C=C[C@H]1Nc1ccccc1	?	·	?	-20%	18µM*	-104*
Cc1ccc(NC(=O)NCC2CCN(Cc3cc(C)ccc3Cl)CC2)c(C)c1	15%	5%	?	-1%	?	9
CCOC(=O)C1=CCN(S(=O)(=O)c2ccccc2C)C1c1ccc(Br)cc1 (configuration not stated)	?	·	?	-9%	?	-19
Cc1ccc(-n2nc(CO)c(C(=O)NCCCCc3ccccc3)n2)cc1	-13%	2%	-25%	2%	?	·
COc1ccc(C)cc1Nc1n[n+](-c2ccccc2)c(-c2ccc(NC(C)=O)cc2)s1	5%	·	?	-8%	-27%	-12
FC(F)(F)c1ccccc1-c1nc(N2CCNCC2)c2ccccc2n1	·	4%	?	·	-14%	·
O=C(Nc1ccc(F)cc1)c1nc2c(nnn2Cc2cccc3ccccc23)c(=O)[nH]1	9%	·	?	-22%	15µM*	-98*
Cc1cc(NS(=O)(=O)c2ccc(NC(=O)/C=C/c3ccc(C)o3)cc2)nc(C)n1	11%	-14%	15µM*	-8%	18µM*	8
CCN(/N=C/C=C/c1ccccc1)c1cc(=O)n(C)c(=O)[nH]1	-3%	-1%	1.5µM*	-2%	-62%	-28
COc1ccc(C(N)CCc2ccc(C)o2)cc1 (configuration not stated)	-5%	5%	?	2%	18µM*	?
COc1ccccc1/C=C/C(=O)c1ccc(NC(C)=O)cc1	?	2%	?	-18%	15µM*	-107*
COc1ccc(-c2cc(C)no2)cc1S(=O)(=O)NCc1ccc(OC(C)C)cc1	0%	2%	?	-3%	18µM*!	49
CCOC(=O)[C@]12CCCC=C1N(Cc1cccc3ccccc13)C(=O)[C@H](CC(=O)NCc1cccc(C(F)(F)F)c1)C2	·	·	?	·	?	-5
SMILES	TGFb inhibitor	TDP1 block	TDP1 cell CPT	HepG2 tox	TDP1 cell noCPT	IL1B secr inh
CCOC(=O)c1c(C)[nH]c(C)c1S(=O)(=O)N1CCCC(C(=O)N2CCN(c3cc(C)ccc3C)CC2)C1 (configuration not stated)	?	7%	?	-25%	?	·
O=C(CN1CSCC1=O)N1CCN(S(=O)(=O)c2cc(C(F)(F)F)ccc2Cl)CC1	0%	-1%	2%	27%	?	10
O=C(NCc1ccc(Cl)c(Cl)c1)c1cc(C2CCCCN2C(=O)OCCF)on1 (configuration not stated)	?	·	23µM*	-28%	23µM*	-23
Cc1cc(C)n2nc(-c3cccnc3)nc2n1	?	2%	4%	2%	-12%	-8
COc1ccc(CCNCC(O)COc2ccc(Cl)cc2)cc1OC (configuration not stated)	1%	4%	?	-9%	-17%	?
CC1CCN(C2=NC(=O)/C(=C/c3cn(-c4ccccc4)nc3-c3cccc(S(=O)(=O)N(C)C)c3)S2)CC1	0%	4%	7.3µM*	-20%	6.5µM*	-30
N#CCC(=O)N/N=C\c1ccc(OC/C=C/c2ccccc2)cc1	0%	1%[56.1 µM]	-10%	-3%	4%	-17
C[C@@H]1CN([C@H](C)CO)C(=O)Cc2cc(NC(=O)Nc3ccccc3)ccc2O[C@@H]1CN(C)Cc1ccc2c(c1)OCO2	16µM*	7%	?	18µM*	?	-64*
Cc1ccc(S(=O)(=O)Cc2ccc(C(=O)N3CCN(c4ccccn4)CC3)o2)cc1	-16%	0%	12µM*	-28%	?	-1
COc1ccc2c(C)c(CCC(=O)NCc3ccccc3Cl)c(=O)oc2c1C	5%	-2%	2%	-15%	?	·
CC(C)(C)NC(=O)CCN(/N=C/c1ccc([N+](=O)[O-])o1)C1=NS(=O)(=O)c2ccccc21	?	1%	18µM*	-10%	15µM*	8
CCOC(=O)c1cc2c(=O)n3ccccc3nc2n(Cc2ccco2)c1=NC(=O)c1cc(C)cc(C)c1	-22%	-6%	1.3µM*	-42%	1.2µM*	·
CCCCCCCCOc1ccccc1C(=O)Nc1ccc(C(=O)OCC[N+](C)(CC)CC)cc1	·	11%	?	·	?	·
O=C(c1cccs1)N1C[C@H](O)[C@@H](n2cc(-c3ccc(F)cc3)nn2)C[C@@H]1c1ccccc1	10%	·	-22%	-4%	-9%	?
Cc1cc(NC(=O)/C=C/c2ccccc2)no1	3%	2%	-25%	-36%	-15%	-9
CCCCN(C)CCNC(=O)c1ccc2c(=O)n(CCc3ccccc3)c(=O)[nH]c2c1	1%	3%	13µM*	-4%	23µM*	·
O=C(Nc1cccc(Oc2ccccc2)c1)C1Cc2c(-c3cccc(F)c3)ccnc2O1 (configuration not stated)	10%	·	?	1%	?	?

Bioassay records from PubChem.
